Source: PubChem BioAssay (NCATS)
“And” between values parts separate entries of the source, which are not always exact repeats. Identical values can stand only once. Inconclusive results are not listed. Entries that show only a call come without a potency. The source holds several records for some structures; these can differ, active in one and inactive in another. The source made the active and inactive calls. The call rests on the fitted dose curve.

What was measured:
[1] = Primary qHTS for Huh7 cytotoxicity: counterscreen for inhibitors of MERS-S pseudotyped particle cell entry (AID 1479147); conditions: outcome: dose series up to 57.1 µM unless noted
[2] = Primary qHTS for inhibitors of MERS-S pseudo-typed particle cell entry (AID 1479149); conditions: outcome: dose series up to 57.1 µM unless noted; further: nearly all actives have a fitted effect of over 60% in size
[3] = Primary qHTS for Vero E6 cytotoxicity: counterscreen for inhibitors of SARS-S pseudo-typed particle cell entry (AID 1479150); conditions: outcome: dose series up to 57.1 µM unless noted
[4] = Cytotoxicity counterscreen for inhibitors of SARS-CoV-2 cell entry (AID 1645845); conditions: outcome: dose series up to 57.1 µM unless noted; further: nearly all actives have a fitted effect of over 50% in size
Outline: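 ATP-content luminescence (ATPLite 1step, 15 min RT) read after 48 h compound exposure of Expi293F cells stably expressing human ACE2; normalized to cells-only wells and media-only wells.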

[5] = Primary qHTS to identify inhibitors of SARS-CoV-2 cell entry (AID 1645846); conditions: SARS-CoV-2 pseudovirus cell entry assay, luminescence; activity change, negative = inhibition: at 57.1 µM (top of the series) unless noted; further: nearly all actives have a fitted effect of over 45% in size; further: potency means the concentration at half of the fitted maximal effect
Outline: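 HEK293 cells stably expressing human ACE2, pre-treated 1 h with compound, then infected with MLV particles pseudotyped with Wuhan-Hu-1 spike (C-terminal 19-aa truncation). Luciferase luminescence after 48 h at 37 °C, normalised to spike PP and bald PP.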

SMILES	Potency [1]	Potency [2]	Potency [3]	Potency [4]	activity change, negative = inhibition [5]	Potency [5]
CCCOc1cc(N)ccc1C(=O)OCCN(CC)CC	inactive	inactive	inactive	inactive	-10.9%	–
CC1(C)S[C@@H]2[C@H](NC(=O)[C@H](NC(=O)N3CCN(S(C)(=O)=O)C3=O)c3ccccc3)C(=O)N2[C@H]1C(=O)O	inactive	inactive	inactive	inactive	-10%	–
CCC(=O)O[C@@H]1CC(=O)O[C@H](C)C/C=C/C=C/[C@@H](O)[C@H](C)C[C@H](CC=O)[C@H](OC2O[C@H](C)[C@@H](O[C@H]3C[C@@](C)(O)[C@@H](OC(=O)CC)[C@H](C)O3)[C@H](N(C)C)[C@H]2O)[C@H]1OC (stereo partly specified)	inactive	inactive	inactive	inactive	-26.3%	–
CCCC(=O)Nc1c(I)cc(I)c(CC(CC)C(=O)O)c1I (stereo unspecified)	inactive	inactive	inactive	inactive	-27.1%	–
Cc1ccccc1-c1cc(N2CCN(C)CC2)ncc1N(C)C(=O)C(C)(C)c1cc(C(F)(F)F)cc(C(F)(F)F)c1	inactive	inactive	inactive	inactive	3.24%	–
CCCCC(C)(O)CC=C[C@H]1[C@H](O)CC(=O)[C@H]1CCCCCCC(=O)OC (stereo partly specified)	inactive	inactive	inactive	inactive	–	inactive
CS(=O)(=O)Nc1cc2occ(NC=O)c(=O)c2cc1Oc1ccccc1	inactive	inactive	inactive	inactive	-19.1% and -29.3%	–
CS(=O)(=O)OCCCNCCCOS(C)(=O)=O	inactive	inactive	inactive	inactive	-19.8%	–
C/C(=C(/CCO)SSCC1CCCO1)N(C=O)Cc1cnc(C)nc1N (stereo unspecified)	inactive	inactive	inactive	inactive	-21.7%	–
O=C(OC[C@H]1O[C@@H](OC(=O)c2cc(O)c(O)c(O)c2)[C@H](O)[C@@H](OC(=O)c2cc(O)c(O)c(O)c2)[C@@H]1O)c1cc(O)c(O)c(O)c1	inactive	inactive	inactive	inactive	-1.77%	–
C[C@@H]1C[C@H]2[C@@H]3C[C@H](F)C4=CC(=O)C=C[C@]4(C)[C@@]3(Cl)[C@@H](O)C[C@]2(C)[C@H]1C(=O)COC(=O)C(C)(C)C	inactive	inactive	inactive	inactive	1.93%	–
CC1CCC(C(C)C)C(OC(=O)c2ccccc2O)C1 (stereo unspecified)	inactive	inactive	inactive	inactive	–	inactive
CCOc1cc(C(CS(C)(=O)=O)N2C(=O)c3cccc(NC(C)=O)c3C2=O)ccc1OC (stereo unspecified)	inactive	inactive	inactive	inactive	-21.8%	–
NC(=O)[C@@H]1C[C@]2(NC(=O)NC2=O)c2cc(F)ccc2O1	inactive	inactive	inactive	inactive	-14.3%	–
OCc1ccccc1	inactive	inactive	inactive	inactive	3.04%	–
CCOC(=O)[C@@H](N)CS	inactive	inactive	inactive	inactive	-29%	–
CN(C)C(=O)NC1CCC(CCN2CCN(c3cccc(Cl)c3Cl)CC2)CC1 (stereo unspecified)	inactive	inactive	inactive	inactive	-20.6% [at 27.1 µM]	–
CCCC1CC(C(=O)NC(C(C)Cl)C2OC(SC)C(OP(=O)(O)O)C(O)C2O)N(C)C1 (stereo unspecified)	inactive	inactive	inactive	inactive	-28.7% [at 27.1 µM]	–
CO/N=C(/C(=O)N[C@@H]1C(=O)N2C(C(=O)O)=C(CSC(=O)c3ccco3)CS[C@H]12)c1csc(N)n1	inactive	inactive	inactive	inactive	-26.3%	–
CCC(C)(C)OC(=O)N[C@@H](Cc1c[nH]c2ccccc12)C(=O)N[C@@H](CCSC)C(=O)N[C@@H](CC(=O)O)C(=O)N[C@@H](Cc1ccccc1)C(N)=O	inactive	inactive	inactive	inactive	-23%	–
NCCC[C@H](NC(=O)[C@@H]1CCCN1C(=O)[C@@H]1CSSC[C@H](N)C(=O)N[C@@H](Cc2ccc(O)cc2)C(=O)N[C@@H](Cc2ccccc2)C(=O)N[C@@H](CCC(N)=O)C(=O)N[C@@H](CC(N)=O)C(=O)N1)C(=O)NCC(N)=O	inactive	inactive	inactive	inactive	-24.3%	–
C[N@+]12CCCC[C@@H]1CCC(=C(c1cccs1)c1cccs1)C2	inactive	inactive	inactive	inactive	-20.7%	–
COC1=C(C(=O)O)N2C(=O)[C@@H](NC(=O)[C@H](N)C3=CCC=CC3)[C@H]2SC1	inactive	inactive	inactive	inactive	-17.7%	–
CC#CCC(C)[C@H](O)/C=C/[C@@H]1[C@H]2c3cccc(CCCC(=O)O)c3O[C@H]2C[C@H]1O (stereo partly specified)	inactive	inactive	inactive	inactive	-5.27%	–
Cc1ccc(Sc2ccccc2N2CCNCC2)c(C)c1	inactive	inactive	inactive	inactive	-7.77%	22.4 µM (active)
CC(C)c1nc(N(C)S(C)(=O)=O)nc(-c2ccc(F)cc2)c1/C=C/[C@@H](O)C[C@@H](O)CC(=O)O	inactive	inactive	inactive	inactive	–	inactive
